Source: the supplement of paper PMC8728848
About 410 targets per protein were measured; listed, in parts, are those with the strongest signals and a random draw of the rest.

Assays:
Assay in all cases: glycan array binding signal (z-score within array); higher = stronger binding
Details in all cases: glycan notation: IUPAC condensed, linker removed
[1] = target: Fuc(a1-2)Gal(b1-4)Fuc(a1-3)]GlcNAc(b1-2)Man(a1-3)[Fuc(a1-2)Gal(b1-4)[Fuc(a1-3)]GlcNAc(b1-2)Man(a1-6)]Man(b1-4)GlcNAc(b1-4)GlcNAc
How it was run: (§1)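 Columns mapping to the same glycan were averaged after glycan names were converted to IUPAC-condensed notation. The data come from 3228 arrays in the Consortium for Functional Glycomics database, limited to those with an available protein sequence. Binding is reported as a within-array Z-score averaged across arrays of one protein sequence and across linkers.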

[2] = target: Fuc(a1-2)Gal(b1-4)GlcNAc(b1-3)[Fuc(a1-3)[Gal(b1-4)]GlcNAc(b1-6)]Gal(b1-4)Glc
How it was run: as §1

[3] = target: Fuc(a1-2)Gal(b1-4)[Fuc(a1-3)]GlcNAc(b1-3)Gal(b1-4)[Fuc(a1-3)]GlcNAc
How it was run: as §1

[4] = target: Fuc(a1-2)[Gal(a1-3)]Gal(b1-3)GlcNAc(b1-6)GalNAc
How it was run: as §1

[5] = target: Fuc(a1-2)[Gal(a1-3)]Gal(b1-4)GlcNAc(b1-2)Man(a1-3)[Fuc(a1-2)[Gal(a1-3)]Gal(b1-4)GlcNAc(b1-2)Man(a1-6)]Man(b1-4)GlcNAc(b1-4)[Fuc(a1-6)]GlcNAc
How it was run: as §1

[6] = target: Fuc(a1-2)[Gal(a1-3)]Gal(b1-4)GlcNAc(b1-3)GalNAc
How it was run: as §1

[7] = target: Fuc(a1-2)[Gal(a1-3)]Gal(b1-4)[Fuc(a1-3)]GlcNAc(b1-3)GalNAc
How it was run: as §1

[8] = target: Fuc(a1-3)[Gal(b1-4)]GlcNAc
How it was run: as §1

[9] = target: Gal(a1-3)Gal(b1-3)GlcNAc(b1-6)GalNAc
How it was run: as §1

[10] = target: Gal(a1-3)[Gal(a1-4)]Gal(b1-4)GlcNAc
How it was run: as §1

Gal(a1-4)GlcNAc = target: Gal(a1-4)GlcNAc
How it was run: as §1

Gal(a1-6)Glc = target: Gal(a1-6)Glc
How it was run: as §1

[11] = target: Gal(b1-3)[Fuc(a1-4)]GlcNAc(b1-3)Gal(b1-3)[Fuc(a1-4)]GlcNAc
How it was run: as §1

[12] = target: Gal(b1-4)GlcNAc(b1-2)Man(a1-3)[Gal(b1-4)GlcNAc(b1-2)Man(a1-6)][GlcNAc(b1-4)]Man(b1-4)GlcNAc(b1-4)[Fuc(a1-6)]GlcNAc
How it was run: as §1

[13] = target: Gal(b1-4)GlcNAc(b1-2)Man(a1-6)Man(b1-4)GlcNAc(b1-4)GlcNAc
How it was run: as §1

[14] = target: Gal(b1-4)GlcNAc(b1-3)Gal(b1-3)GlcNAc
How it was run: as §1

[15] = target: Gal(b1-4)GlcNAc(b1-6)Gal(b1-4)GlcNAc
How it was run: as §1

[16] = target: Gal3S(b1-4)[Fuc(a1-3)]Glc6S
How it was run: as §1

Gal3S6S(b1-4)GlcNAc6S = target: Gal3S6S(b1-4)GlcNAc6S
How it was run: as §1

Gal6S(b1-4)GlcNAc6S = target: Gal6S(b1-4)GlcNAc6S
How it was run: as §1

[17] = target: GalNAc(a1-3)GalNAc(b1-3)Gal(a1-4)Gal(b1-4)GlcNAc
How it was run: as §1

GalNAc(b1-6)GalNAc = target: GalNAc(b1-6)GalNAc
How it was run: as §1

GalNAc4S6S(b1-4)GlcNAc = target: GalNAc4S6S(b1-4)GlcNAc
How it was run: as §1

[18] = target: GlcNAc(b1-2)Man(a1-3)[GlcNAc(b1-2)Man(a1-6)]Man(b1-4)GlcNAc(b1-4)[Fuc(a1-6)]GlcNAc
How it was run: as §1

[19] = target: GlcNAc(b1-3)Gal(b1-4)GlcNAc(b1-3)Gal(b1-4)GlcNAc(b1-2)[GlcNAc(b1-3)Gal(b1-4)GlcNAc(b1-3)Gal(b1-4)GlcNAc(b1-6)]Man(a1-6)[GlcNAc(b1-3)Gal(b1-4)GlcNAc(b1-3)Gal(b1-4)GlcNAc(b1-2)Man(a1-3)]Man(b1-4)GlcNAc(b1-4)[Fuc(a1-6)]GlcNAc
How it was run: as §1

[20] = target: GlcNAc(b1-3)Gal(b1-4)GlcNAc(b1-3)[GlcNAc(b1-3)Gal(b1-4)GlcNAc(b1-3)]GalNAc
How it was run: as §1

[21] = target: GlcNAc(b1-4)[GlcNAc(b1-6)]GalNAc
How it was run: as §1

[22] = target: Man(a1-2)Man(a1-3)[Man(a1-6)]Man(a1-6)[Man(a1-2)Man(a1-3)]Man(b1-4)GlcNAc(b1-4)GlcNAc
How it was run: as §1

[23] = target: Man(a1-3)[Man(a1-6)]Man(b1-4)GlcNAc(b1-4)[Fuc(a1-6)]GlcNAc
How it was run: as §1

[24] = target: Neu5Ac(a2-3)Gal(b1-3)GalNAc(b1-4)Gal(b1-4)Glc
How it was run: as §1

B1: Endo180d1-D4 (Homo sapiens), Q9UBG0 (protein)
chain: MGPGRPAPAPWPRHLLRCVLLLGCLHLGRPGAPGDAALPEPNVFLIFSHGLQGCLEAQGGQVRVTPACNTSLPAQRWKWVSRNRLFNLGTMQCLGTGWPGTNTTASLGMYECDREALNLRWHCRTLGDQLSLLLGARTSNISKPGTLERGDQTRSGQWRIYGSEEDLCALPYHEVYTIQGNSHGKPCTIPFKYDNQWFHGCTSTGREDGHLWCATTQDYGKDERWGFCPIKSNDCETFWDKDQLTDSCYQFNFQSTLSWREAWASCEQQGADLLSITEIHEQTYINGLLTGYSSTLWIGLNDLDTSGGWQWSDNSPLKYLNWESDQPDNPSEENCGVIRTESSGGWQNRDCSIALPYVCKKKPNATAEPTPPDRWANVKVECEPSWQPFQGHCYRLQAEKRSWQESKKACLRGGGDLVSIHSMAELEFITKQIKQEVEELWIGLNDLKLQMNFEWSDGSLVSFTHWHPFEPNNFRDSLEDCVTIWGPEGRWNDSPCNQSLPSICKKAGQLSQGAAEEDHGCRKGWTWHSPSCYWLGEDQVTYSEARRLCTDHGSQLVTITNRFEQAFVSSLIYNWEGEYFWTALQDLNSTGSFFWLSGDEVMYTHWNRDQPGYSRGGCVALATGSAMGLWEVKNCTSFRARYICRQSLGTPVTPELPGPDPTPSLTGSCPQGWASDTKLRYCYKVFSSERLQDKKSWVQAQGACQELGAQLLSLASYEEEHFVANMLNKIFGESEPEIHEQHWFWIGLNRRDPRGGQSWRWSDGVGFSYHNFDRSRHDDDDIRGCAVLDLASLQWVAMQCDTQLDWICKIPRGTDVREPDDSPQGRREWLRFQEAEYKFFEHHSTWAQAQRICTWFQAELTSVHSQAELDFLSHNLQKFSRAQEQHWWIGLHTSESDGRFRWTDGSIINFISWAPGKPRPVGKDKKCVYMTASREDWGDQRCLTALPYICKRSNVTKETQPPDLPTTALGGCPSDWIQFLNKCFQVQGQEPQSRVKWSEAQFSCEQQEAQLVTITNPLEQAFITASLPNVTFDLWIGLHASQRDFQWVEQEPLMYANWAPGEPSGPSPAPSGNKPTSCAVVLHSPSAHFTGRWDDRSCTEETHGFICQKGTDPSLSPSPAALPPAPGTELSYLNGTFRLLQKPLRWHDALLLCESHNASLAYVPDPYTQAFLTQAARGLRTPLWIGLAGEEGSRRYSWVSEEPLNYVGWQDGEPQQPGGCTYVDVDGAWRTTSCDTKLQGAVCGVSSGPPPPRRISYHGSCPQGLADSAWIPFREHCYSFHMELLLGHKEARQRCQRAGGAVLSILDEMENVFVWEHLQSYEGQSRGAWLGMNFNPKGGTLVWQDNTAVNYSNWGPPGLGPSMLSHNSCYWIQSNSGLWRPGACTNITMGVVCKLPRAEQSSFSPSALPENPAALVVVLMAVLLLLALLTAALILYRRRQSIERGAFEGARYSRSSSSPTEATEKNILVSDMEMNEQQE
- glycan array binding signal (z-score) [1]: 4.92
- glycan array binding signal (z-score) [2]: 2.16
- glycan array binding signal (z-score) [3]: 1.23
- glycan array binding signal (z-score) [4]: 0.628
- glycan array binding signal (z-score) [5]: -0.162
- glycan array binding signal (z-score) [6]: 0.423
- glycan array binding signal (z-score) [7]: 4.86
- glycan array binding signal (z-score) [8]: -0.373
- glycan array binding signal (z-score) [9]: 0.29
- glycan array binding signal (z-score) [10]: 0.096
- glycan array binding signal (z-score) (Gal(a1-4)GlcNAc): -0.552
- glycan array binding signal (z-score) (Gal(a1-6)Glc): 0.11
- glycan array binding signal (z-score) [11]: 3.87
- glycan array binding signal (z-score) [12]: -1.03
- glycan array binding signal (z-score) [13]: 0.463
- glycan array binding signal (z-score) [14]: 0.375
- glycan array binding signal (z-score) [15]: -1.39
- glycan array binding signal (z-score) [16]: 0.973
- glycan array binding signal (z-score) (Gal3S6S(b1-4)GlcNAc6S): 4.83
- glycan array binding signal (z-score) (Gal6S(b1-4)GlcNAc6S): 2.48
- glycan array binding signal (z-score) [17]: -0.306
- glycan array binding signal (z-score) (GalNAc(b1-6)GalNAc): -0.31
- glycan array binding signal (z-score) (GalNAc4S6S(b1-4)GlcNAc): 3.2
- glycan array binding signal (z-score) [18]: 5.6
- glycan array binding signal (z-score) [19]: 4.5
- glycan array binding signal (z-score) [20]: -0.76
- glycan array binding signal (z-score) [21]: -1.12
- glycan array binding signal (z-score) [22]: -0.036
- glycan array binding signal (z-score) [23]: 0.638
- glycan array binding signal (z-score) [24]: -3.76
